A selection: hits, their analogues and other compounds. The true share with any hit is near 6.4%.
KinaseGlo FLuc = blocks Kinase-Glo luciferase, a counter-screen artifact | 200,000 tested, 0.28% active | Potency, µM (titrated, usually from 38.3 µM), hits mostly inhibitors | Kinase-Glo luciferase, ATP luminescence, 8 min; also: nearly all actives have a fitted effect of over 60% in size
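Recombinant Kinase-Glo luciferase, 10 uM ATP (linear range), luciferin; imidazole pH 7.2 / KCl / MgCl2 / Tween / BSA buffer; 8 min RT; luminescence.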
RORgamma inh = inhibitors of mouse ROR gamma transcriptional activity. Drosophila S2 Gal4-RORgamma UAS-luciferase reporter, 20 h. Potency, µM (titrated, usually from 53.6 µM), actives largely listed as inhibitors. 310,000 tested, 5.4% active; also: nearly all actives have a fitted effect of over 60% in size
Target sequence (P51450 whole entry, looked up, the tested form may be a part): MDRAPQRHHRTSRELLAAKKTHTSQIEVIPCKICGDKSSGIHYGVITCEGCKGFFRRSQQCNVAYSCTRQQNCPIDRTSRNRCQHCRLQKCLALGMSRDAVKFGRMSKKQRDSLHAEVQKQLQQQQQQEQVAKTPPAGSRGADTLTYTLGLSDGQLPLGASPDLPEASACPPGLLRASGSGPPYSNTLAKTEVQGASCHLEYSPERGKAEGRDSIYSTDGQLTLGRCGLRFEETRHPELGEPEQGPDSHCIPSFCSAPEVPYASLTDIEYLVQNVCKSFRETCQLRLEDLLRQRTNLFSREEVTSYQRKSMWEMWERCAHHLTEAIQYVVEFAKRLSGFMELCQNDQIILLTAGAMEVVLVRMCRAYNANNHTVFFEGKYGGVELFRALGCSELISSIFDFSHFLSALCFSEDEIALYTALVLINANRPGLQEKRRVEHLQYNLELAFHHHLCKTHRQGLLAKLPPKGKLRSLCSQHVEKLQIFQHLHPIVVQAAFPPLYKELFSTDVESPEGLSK
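A Gal4/UAS one-hybrid system in insect cells: metallothionein-promoter Gal4–ROR gamma fusion plus Photinus luciferase reporter. Copper sulfate 700 uM final, 20 hr ambient incubation, luminescent detection after 10 min with reagent.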
Gal4-VP16 FLuc = counter-screen for ROR gamma inhibitors: Gal4-VP16 reporter; Drosophila S2 Gal4-VP16 UAS-luciferase, luminescence, 20 h; Potency, µM (top dose mostly 53.6 µM), hits mostly inhibitors; 310,000 tested, 3.5% active; AID 2546;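 also: Gal4-VP16 expression switched on by copper sulfate through the metallothionein promoter; nearly all actives have a fitted effect of over 50% in size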
Hits are given with their value; – = inactive; ? = inconclusive; · = not tested or not shown; [ ] = another dose, or the depositor's remark. Calls follow the shape of the dose curve; as a rule, active = well fitted curve in the direction sought with a large enough effect; inconclusive = small, poorly fitted or top-dose-only effect, or another doubt; inactive = no such curve, though single readings can be large; an effect the other way counts as inactive or inconclusive.

SMILES	KinaseGlo FLuc	RORgamma inh	Gal4-VP16 FLuc
O=C(N/N=C/c1ccco1)C1CC1(c1ccccc1)c1ccccc1 (stereo unspecified)	·	0.35µM	?
COc1ccc(NC2=NC(=S)N(c3ccc(C)cc3)C23CCCCC3)cc1	–	0.56µM	–
CN1CCN(C(=O)c2ccc(-n3cccn3)nc2)CC1	–	–	–
Cc1cc(N2CCCCC2)n2ncc(-c3ccccc3)c2n1	–	?	10µM
S=C(Nc1ccccc1)Nc1ccccc1-n1cccc1	·	4.47µM	15.8µM
Cc1nn(Cc2ccc(C(=O)NC(C)(C)C)o2)c(C)c1Br	–	?	10µM
CC(=O)Nc1ccc(NC(=O)CCN2C(=O)c3ccccc3C2=O)cc1	·	–[1.91 µM]	–
Cn1c(=O)c2c(nc(NCc3ccco3)n2C/C=C/c2ccccc2)n(C)c1=O	–	2.24µM	4.47µM
COc1ccc2oc(C(=O)c3ccccc3)c(N)c2c1	–	–	–
Cc1cccc(/C=N\NC(=O)c2ccccc2-n2cccc2)c1	–	–	–
O=C(NCCCN1CCOCC1)C(=O)NCc1ccco1	–	–	–
COc1cccc(C(=O)NNC(=O)Cc2ccc(Cl)cc2)c1	–	–[10 µM]	–
O=C1C(=C2CCCCC2)SC(=S)N1Cc1ccco1	–	13µM	–
COc1ccc(Oc2nc(-c3ccccc3)ncc2S(=O)(=O)c2ccccc2)cc1	–	–	–
CCCCNC(=O)/C=C/c1ccc(OC)c(Br)c1	–	–	–[0.365 µM]
COCCNC(=S)Nc1cc(OC)c(NC(=O)c2ccco2)cc1OC	–	–	–
CC1(C)S/C(=N/N=C/c2cccs2)NC1=O	–	0.79µM	5µM
Cn1c(Cl)nc2ccccc21	–	–	–
COc1ccc(CNC(=O)C2CCCN(S(=O)(=O)c3ccc(F)cc3)C2)cc1 (stereo unspecified)	·	–	–
CC(C)(C)c1cc(NC(=O)c2c(F)cccc2Cl)n(-c2ccccc2)n1	·	–	–
NC(=O)c1cc(Br)cc2c3c([nH]c12)CCCC3	–	–	18µM
NS(=O)(=O)c1ccc(CCNC(=O)Cc2ccccc2[N+](=O)[O-])cc1	–	–	–
COc1ccc(-n2c(Cc3cccn3C)nnc2SCC(=O)Nc2cccc(OC)c2)cc1	–	–	–
CCN1CCN(CCOc2ccc(Cl)cc2)CC1	–	–	–
COc1ccc(C(=O)NCC(=O)c2ccccc2)cc1	·	10µM	–
SMILES	KinaseGlo FLuc	RORgamma inh	Gal4-VP16 FLuc
CCCCCC(=O)NNC(=S)NC(=O)c1ccc([N+](=O)[O-])cc1	–	2.8µM	6.3µM
Cc1cc(N2CCOCC2)n2ncc(-c3ccccc3)c2n1	–	?	13µM
Cc1cccc(C(O)(C(=O)NNc2ccc3ccccc3n2)c2cccc(C)c2)c1	–	10µM	12.6µM
Cc1ccc(C(=O)Nc2nnc(-c3ccc(C(C)(C)C)cc3)s2)cc1	–	–	–
COC(=O)/C=C/c1c(C)nc(NCc2ccccc2)nc1Cl	·	–	–
CC1Cc2ccccc2C(CCc2ccccc2)=N1 (stereo unspecified)	·	12.6µM	–
O=C1CC(N2CCN(c3nc4ccccc4s3)CC2)C(=O)N1c1cccc(F)c1 (stereo unspecified)	–	–	–
COC(=O)CCCC1=CC2=C(c3ccccc3)C(=O)C(C)(OC(=O)C3CCCC3)C(=O)C2=CN1CCCOC(C)C (stereo unspecified)	–[7.66 µM]	·	·
Cc1cc(C)cc(C(=O)/C=C2\NC(=O)CS2)c1	–	4µM	5.6µM
COC(=O)CSc1nnc2c3c4c(sc3nc(-n3nc(C)cc3C)n12)COC(C)(C)C4	–	–	–
CC(=O)c1ccccc1NS(=O)(=O)c1cccc2nsnc12	·	–[1.91 µM]	–
CCCCNC(=O)C1Cc2cc(S(=O)(=O)N3CCCC3)ccc2N1C(C)=O (stereo unspecified)	·	–	–
O=c1c2ccccc2[nH]c(=S)n1CCCN1CCN(C2CCCCC2)CC1	–	–[0.365 µM]	·
N#Cc1ccccc1NC(=S)Nc1ccc(F)cc1	–	17.8µM	20µM
CC1(C)CC(=O)C2=C(C1)N(Cc1ccccc1)C(=O)C2(NC(=O)C(C)(C)C)C(F)(F)F (stereo unspecified)	–	11µM	–
O=C(NC(=S)N(CCO)Cc1ccccc1)c1ccc(S(=O)(=O)N2CCCC2)cc1	–	2.24µM	4.47µM
COc1cc(OC)c(C2=NOC(C(=O)N3CCCc4ccccc43)C2)cc1Cl (stereo unspecified)	–	5.6µM	4.5µM
COc1ccc(NC(=S)N(CCCN2CCCC2)Cc2cccn2Cc2ccc(Cl)cc2)cc1Cl	–	?	–
Cc1ccc2nc(-c3ccc(NC(=O)COC(=O)c4ccco4)cc3)sc2c1	–	0.4µM	7.1µM
CC(=C\c1ccccc1)/C=C1/SC(=S)N(CCC(=O)Nc2ccccn2)C1=O	·	–	–
Cn1c(=O)c2c(SCC(=O)N3CCCCC3)nc(-c3ccccc3F)nc2n(C)c1=O	·	–	–
CN1CCN(C(c2ccc(C(F)(F)F)cc2)c2ccc3cccnc3c2O)CC1 (stereo unspecified)	·	3.16µM	1.58µM
Cc1cc(C)n(CC(=O)N/N=C/c2cccc([N+](=O)[O-])c2)n1	–	–	–
O=C(N/N=C/c1ccc2c(c1)OCO2)C(=O)Nc1ccccc1Cl	·	–	–
N/C(=N\OC(=O)c1ccco1)c1ccccn1	13µM	–	–
SMILES	KinaseGlo FLuc	RORgamma inh	Gal4-VP16 FLuc
COc1ccc(C(=O)Nc2c3c(nn2-c2ccc(Cl)cc2)CS(=O)(=O)C3)cc1	·	–	–
O=c1[nH]c2ccc(S(=O)(=O)Nc3ccc(Cl)cc3)cc2[nH]1	·	?	–
COC(=O)N1CCC2(CC1)CCN(C(c1ccccc1)c1ccccc1)CC2	–	–	–
CN(C)c1cc(O)c(C(=S)Nc2ccccc2)c(N(C)C)c1	–	?	–
CC1=C(C(=O)N2CCOCC2)C(c2ccccc2F)NC(=O)N1 (stereo unspecified)	–	–	–
Cc1ccc(S(=O)(=O)Nc2ncnc3ccccc23)cc1	·	–	–
COc1cc(S(=O)(=O)N(Cc2cccnc2)Cc2cccc(OC)c2OC)ccc1-n1cnnn1	·	–	–
N/C(=N\OC(=O)c1ccc2ccccc2c1)c1ccncc1	–	–	–
O=C(CC(=O)c1ccncc1)c1ccccc1	–[7.66 µM]	·	·
O=C(N/N=C/c1ccco1)c1ccncc1	–	?	?
CN(c1cccc(NC(=O)c2ccc(Cl)c(S(=O)(=O)N3CCOCC3)c2)c1)S(C)(=O)=O	·	–	–
CCCC[C@H]1CCCO[C@@](C(=O)NCc2ccccn2)(C(F)(F)F)C1	·	–	–
Nc1sc(-c2ccccc2)cc1-c1n[nH]c(=S)n1C1CCCCC1	·	2.24µM	?
O=C1CN(C(=O)C2CCC(=O)N(CCc3ccc(Cl)cc3)C2)CCN1 (stereo unspecified)	·	–	–
O=C(NC(Cc1ccccc1)C(=O)O)c1ccc(S(=O)(=O)N2CCCC2)cc1 (stereo unspecified)	–	–	–
NC(=S)N/N=C/c1ccc2c(c1)OCCO2	–	11µM	?
